Laboratory results published in PubChem BioAssay (NCI).
Compounds without any hit were thinned out: in the full panel of roughly 83,000, 20% have a hit.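 Assay: single dose, 48 h. Readout: percent growth (0 = no net growth; negative = cell death). Active: <10.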 Values without a mark were called inactive. The source made the active and inactive calls.

Tested on: MDA-MB-468 breast
Test: NCI-60 one-dose screen, 48 h (100 = growth as untreated, 0 = no growth, -100 = all killed)
Conditions: 10 µM unless noted

Compound | growth
NC(=O)c1n[nH]n2c1nc(=O)c1c3c(sc12)CCCC3 | 120%
CC(C)(C)n1cc(-c2ccnc(NCCNS(=O)(=O)c3cccc(F)c3)c2)c(-c2ccccc2)n1 | 62.8%
COc1cccc(-c2cc(-c3cccc(Cl)c3)c(C#N)c(=O)[nH]2)c1 | 70.1%
Nn1c(=O)c(=O)[nH]c2c(cnn2-c2ccccc2)c1=O | 105%
O=C(O)c1cc([N+](=O)[O-])ccc1Br | 96.5%
C=CCC(O)C=C (stereo unspecified) | 102%
COc1ccc(-c2cnoc2-c2cc(OC)c3c(c2)OCCO3)cc1 | 20.4%
NC(=O)NS(=O)(=O)c1ccc(N2N=C(C(F)(F)F)CC2c2cc(C(F)(F)F)cc(C(F)(F)F)c2)cc1 (stereo unspecified) | 70.1%
O=C(NCCN1CCCC1)n1cc(-c2ccncc2)c(-c2cc(O)cc(Cl)c2)n1 | 75.8%
Cc1ccc(NC(=O)Nc2cccnc2)cc1NC(=O)Nc1cccnc1 | 71%
Fc1cc(Nc2ccc3c(OCCCN4CCOCC4)cccc3n2)ccc1Cl | 28.5%
O=C(OCC1CCCO1)c1ccc([N+](=O)[O-])cc1 (stereo unspecified) | 88.9%
O=C(NNc1ccccc1)c1ncc[nH]1 | 75.6%
N#Cc1c(NC(=O)c2ccccc2C(F)(F)F)sc2c1CCC(=O)C2 | -0.286% (active)
O=C(N(c1ccccc1)c1ccccc1)n1cc(I)c2nc(Cl)nc(Cl)c21 | 27.8%
COc1ccc(-c2nc3sc(C)nn3c2-c2nc3cc(C)c(C)cc3[nH]2)cc1 | 113%
